Drawing on PubChem BioAssay AID1986 (Sanford-Burnham Center for Chemical Genomics, 2009), this text covers inhibition for 90 compounds.

Several values for one entry are separate records, joined by “and”; a condition that tells them apart may be missing. Identical values can stand only once. Hit rate of the full screen: of about 290,000 compounds, about 890 (0.31%) were called active. Cut-off read from the data, not from the text of the source: active = inhibition mostly above about 52% (no sharp cut-off); inactive = mostly below about 76%. Only a selection was taken, and actives are over-represented in it overall. A structure can be active in one record and inactive in another.

The test in a line: inhibitors of HIV fusion peptide binding, primary screen, biochemical, uHTS, fluorescence dequenching (AID 1986). To be noted: cell-free peptide binding, 30 min, stronger effect = higher value.
The mark [1] stands for this setting: measured here: repeat confirmation average inhibition, at 18.6 µM.

As to `Nc1nc2ccccc2[nH]1`, the inhibition (at 20 µM) was -0.4% (inactive).
Take `CC(C)C(C(=O)O)N1C(=O)/C(=C/C=C/c2ccco2)SC1=S` (stereo unspecified): the inhibition runs as follows: (at 20 µM) 76.1% (inactive); under setting [1], 36.6%.
For `Cc1ccc(O)c(N=Cc2cc(Cc3ccccc3)cc([N+](=O)[O-])c2O)c1`, the inhibition (at 20 µM) was 58% (inactive) and the inhibition under setting [1] is 14.2%.
Consider `S=c1[nH]nc(-c2ccco2)n1/N=C/C=C/c1ccco1`, for which the inhibition (at 20 µM) is 65.9% (active).
On the same count and under the same terms, in the case of `O=C(O)c1ccc(Cl)c2c1C1C=CCC1C(c1ccccn1)N2` (stereo unspecified) it was -3.1% (inactive).
Same read-out and setting: in the case of `CC1(C)NC(=O)N(CC(O)CN(Cc2ccccc2)Cc2ccccc2)C1=O` (stereo unspecified) it was 0.1% (inactive).
Regarding `COCC(C)n1c(SCC(=O)c2cc(C)n(C)c2C)nc2ccccc2c1=O` (stereo unspecified), the inhibition (at 20 µM) is 0.2% (inactive).
Still for that read-out and setting: in the case of `C=C1CCN([C@@H](C)C(=O)OCc2cccc(C)c2)S(=O)(=O)c2ccccc21` it was 1.3% (inactive).
Turning to `Cc1c(NC(=O)c2cccs2)c(=O)n(-c2ccccc2)n1C`, the inhibition (at 20 µM) was -1.2% (inactive).
In the case of `CCSC1=N/C(=C\C=C2/Oc3ccccc3N2CC)C(=O)S1`, the inhibition (at 20 µM) is 109% (active) and the inhibition under setting [1] is 63%.
Turning to `N#C/C(=C\c1ccc(-c2nc3ccccc3s2)o1)C(N)=O`, for the setting “at 20 µM”, the inhibition is 2.1% (inactive).
Same read-out and setting: the same measure for `Cc1ccc(-c2onc3ccc(C=O)cc23)cc1`: -0.6% (inactive); for `CCOC(=O)c1c(S(=O)(=O)Nc2ccccn2)c(C)n(C)c1C`: 2.8% (inactive); for `Cc1oncc1C(=O)NC1CCCCC1`: 0.8% (inactive).
In the case of `COc1cccc(/C=C(\CC(=O)O)c2nc3ccccc3s2)c1`, under “at 20 µM”, the inhibition is 3.6% (inactive).
`O=C(NN=C1CCCC1)c1ccc(Cl)cc1`: where the note is “at 20 µM”, the inhibition is -0.5% (inactive).
Same read-out and setting: the same measure for `O=S(=O)([N-]c1nc2ccccc2nc1-[n+]1ccc(Cc2ccccc2)cc1)c1ccc(Br)s1`: 12.8% (inactive).
The same measure, in the same setting: in the case of `CC(=O)OCCNc1cc(N2CCN(C)CC2)c2noc3c2c1C(=O)c1ccccc1-3` it was -2% (inactive); in that of `O=C1c2ccccc2C(=O)N1Cc1cc(Cl)c(O)c([N+](=O)[O-])c1`, -1.1% (inactive); in that of `CC1CCCN(S(=O)(=O)c2ccc([N+](=O)[O-])cc2)C1` (stereo unspecified), 1.5% (inactive).
In the case of `Cc1cc(S(=O)(=O)N2CCOCC2)ccc1OCC(=O)Nc1cccc(F)c1`, the inhibition (at 20 µM) was -1.3% (inactive).
Same read-out and setting: in the case of `COc1cc([N+](=O)[O-])ccc1NC(=O)N1CCCCCC1` it was -0.4% (inactive); in that of `CC1CCCN(C2(O)C(=O)Nc3ccc(Cl)cc32)C1` (stereo unspecified), -0.9% (inactive); in that of `Cc1nnc(NC(=O)C23CC4CC(CC(C4)C2)C3)s1`, 2.2% (inactive).
The same measure, in the same setting: in the case of `CN(C)c1ccc(/C=C2\CCCCC2=O)cc1` it was 3.4% (inactive); in that of `CC(=O)NS(=O)(=O)c1ccc(N=c2ssc3c2-c2ccc(C)cc2NC3(C)C)cc1`, 52.5% (active).
Regarding `CN(CCc1ccccn1)C1CCCN(S(=O)(=O)c2ccc(F)c(Cl)c2)C1` (stereo unspecified), the inhibition (at 20 µM) is -0.2% (inactive).
Still for that read-out and setting: the same measure for `Cc1cnc(CN(C)C(=O)c2ccc3oc(Cc4ccc(Cl)cc4)nc3c2)[nH]1`: 0.2% (inactive); for `COc1cccc(-c2nc(Cc3ccc(OC)c(OC)c3)no2)c1`: 2.1% (inactive).
Turning to `CCOc1cc(/C=C2\C(=O)ON=C2c2ccccc2)cc(Br)c1O`, the inhibition is 69.6% (active) (at 20 µM) and 108% under setting [1].
As for `Cc1ccc(CCNC(=O)c2nnc(CS(=O)(=O)c3ccccc3)o2)cc1`, under “at 20 µM”, the inhibition is -0.3% (inactive).
The same measure, in the same setting: the same measure for `CCOC(=O)C1CCN(C(=O)Nc2ccc3nc(-c4ccco4)c(-c4ccco4)nc3c2)CC1`: 68.6% (active); for `Cc1ccc(CNCc2ccc3c(c2)OCO3)c(C)c1`: -1.9% (inactive); for `CSc1nc(=O)n2cccc(C)c2n1`: 3.1% (inactive).
On to `CCC1=NN2C(=N)/C(=C\c3cccn3-c3c(C)cccc3C)C(=O)N=C2S1`, for which the inhibition (at 20 µM) is 25.7% (inactive).
On the same count and under the same terms, in the case of `Cc1ccc(C(=O)O)cc1-c1ccc(/C=C2\SC(=O)N(CC(=O)Nc3ccccc3)C2=O)o1` it was 59.6% (active).
On the same count and under the same terms, the same measure for `CCN(CC)C(=O)CSc1nc(O)c(Cc2ccc(OC)cc2)c(=O)[nH]1`: 0.3% (inactive); for `COc1ccc(-c2nc(N3CCCCCC3)sc2C(=O)c2ccccc2)cc1`: 0.2% (inactive); for `Cc1c(N=C2N=C(NC(=O)NC(C)(C)C)c3ccccc32)c(=O)n(-c2ccccc2)n1C`: -0.2% (inactive).
For the compound `CN(CC(=O)NC1CCCCC1)S(=O)(=O)c1ccc2c(c1)c(=O)n(C)c(=O)n2C`, the inhibition (at 20 µM) is -0.8% (inactive).
The same measure, in the same setting: in the case of `COc1ccccc1NC(=O)CCCc1nc(-c2ccc(OC)c(OC)c2)no1` it was -1% (inactive); in that of `COCCN1C(=O)N(c2cccc(C)c2)C(=O)C1CC(=O)Nc1cc(OC)cc(OC)c1` (stereo unspecified), 0.1% (inactive); in that of `CCC1(CC)Cc2ccccc2C(=C(C#N)C#N)N1`, 0.7% (inactive).
As for `FC(F)(F)c1nc2cc3nc4ccccc4[nH]c3cc2n1`, for the setting “at 20 µM”, the inhibition is 3.4% (inactive).
The same measure, in the same setting: in the case of `COc1cccc(C=N[C@@H](CO)[C@@H](O)c2ccc([N+](=O)[O-])cc2)c1O` it was -1% (inactive); in that of `COc1cc(/C=C2/C(=N)N3N=C(CC(=O)N4CCOCC4)SC3=NC2=O)ccc1OC(C)c1ccccc1` (stereo unspecified), 36% (inactive); in that of `O=C(O)C1Nc2c(Cl)cc(Cl)cc2C2C=CCC12` (stereo unspecified), 80.1% (active).
Turning to `O=[N+]([O-])c1ccc2c(c1)oc1ccccc12`, the inhibition (at 20 µM) is -0.8% (inactive).
Consider `CCOC(=O)/C(C#N)=C/c1ccc(N2CCN(C)CC2)cc1`, for which the inhibition (at 20 µM) is 7.2% (inactive).
Turning to `O=C(Cn1cccc1C(=O)c1ccccc1)NCc1ccc2c(c1)OCO2`, the inhibition (at 20 µM) is -0.1% (inactive).
With `C/C(=N\NC(=O)CN(c1ccc(Oc2ccccc2)cc1)S(C)(=O)=O)C(C)(C)C`, the inhibition (at 20 µM) is -0.5% (inactive).
Same read-out and setting: the same measure for `CCCCCCCCCCCCCCCCn1cc[n+](C)c1`: 137% (inactive) and 70.3% (active).
Regarding `O=C(O)/C=C/c1ccc([N+](=O)[O-])o1`, the inhibition (at 20 µM) was 5.1% (inactive).
In the case of `COc1ccc(CC(NC(C)=O)C(=O)N2CCN(C(=O)N(C(C)C)C(C)C)CC2)cc1` (stereo unspecified), for the setting “at 20 µM”, the inhibition was -0.1% (inactive).
The same measure, in the same setting: the same measure for `COc1cccc(OC)c1C(=O)NC(=O)Nc1c(F)c(F)c(F)c(F)c1F`: 0.3% (inactive); for `Cc1ccc(NC(=O)/C=C/c2ccco2)nc1`: 56.5% (active); for `Cc1c(Cc2ccccc2)sc(NC(=O)/C=C/c2cccc3ccccc23)c1C(N)=O`: 3.6% (inactive).
Turning to `Cc1c(C(=O)O)sc2nc(/C=C/c3cccc(F)c3)[nH]c(=O)c12`, the inhibition (at 20 µM) was 27.7% (inactive).
As to `O=C(OCCN1C(=O)c2cccc3c(N4CCOCC4)ccc(c23)C1=O)c1ccc(Cl)cc1`, for the setting “at 20 µM”, the inhibition was 149% (inactive).
On the same count and under the same terms, the same measure for `COc1ccc2nc(C)cc(NCc3cccc(C(F)(F)F)c3)c2c1`: -0.7% (inactive); for `CCOC(=O)C(C)c1nc2ccccc2[nH]c1=O` (stereo unspecified): -0.4% (inactive).
Still for that read-out and setting: in the case of `S=c1[nH]nc(C2CCCCC2)o1` it was 0.3% (inactive).
Take `CCOc1cc(N2CCOCC2)c(OCC)cc1NC(=O)COC(=O)c1cc2ccccc2cc1O`: the inhibition (at 20 µM) is -0.9% (inactive).
In the case of `CCOC(=O)N1CC=C2C(C#N)=C(N)C(C#N)(C#N)[C@H](c3ccccc3OCC)[C@H]2C1`, where the note is “at 20 µM”, the inhibition was 0.7% (inactive).
Still for that read-out and setting: the same measure for `COc1ccccc1NC(=O)CSc1nnc(Cn2c(=O)sc3ccccc32)n1C`: 0.2% (inactive); for `CC(C)CC(C(=O)O)N1C(=O)C2C3c4ccccc4C(c4ccccc43)[C@@H]2C1=O` (stereo partly specified): -0.8% (inactive); for `O=C(O)C1Nc2c(C(F)(F)F)ccc(Cl)c2C2C=CCC12` (stereo unspecified): 37.7% (inactive).
With `CCOC(=O)c1ccc2c(c1)C1C=CCC1C(C(=O)O)N2` (stereo unspecified), the inhibition runs as follows: (at 20 µM) 66.5% (inactive); under setting [1], 40.8%.
Take `COc1ccccc1CNc1ccccc1F`: for the setting “at 20 µM”, the inhibition was -1.2% (inactive).
`CN1C(=O)/C(=C/c2cn(CC(=O)NCc3ccco3)c3ccccc23)NC1=S`: the inhibition (at 20 µM) was 0.4% (inactive).
The same measure, in the same setting: in the case of `O=C(N/N=C/c1cc([N+](=O)[O-])ccc1O)C(O)(c1ccccc1)c1ccccc1` it was 15.6% (inactive); in that of `Cc1ccc2c(nc3s/c(=C/c4cccs4)c(=O)n32)c1C`, -1.1% (inactive); in that of `O=C(Nc1cccc(NC(=O)c2ccc([N+](=O)[O-])o2)c1)c1ccco1`, 0.6% (inactive).
As to `O=C(O)CCNc1cc(N2CCN(C(=O)c3ccco3)CC2)c2noc3c2c1C(=O)c1ccccc1-3`, the inhibition (at 20 µM) is 54.7% (active).
For `O=C1NC(=S)S/C1=C\C=C\c1ccc([N+](=O)[O-])o1`, for the setting “at 20 µM”, the inhibition was 56.6% (active).
For `COc1cc(/C=C2\SC(=Nc3ccccc3OC)NC2=O)ccc1O`, the inhibition (at 20 µM) is 8.2% (inactive).
Still for that read-out and setting: the same measure for `COc1ccc(/C=c2\s/c(=C/C(=O)c3ccc(C)cc3)[nH]c2=O)cc1OC`: 77.2% (active); for `O=C(Cc1cccs1)N/N=C/C=C\c1ccco1`: 69.7% (active); for `Cc1ccc(/C=C2\SC(=S)N(Cc3ccccc3)C2=O)o1`: -3.6% (inactive).
The same measure, in the same setting: the same measure for `O=C(O[C@@H]1OC2COC(=O)c3cc(O)c(O)c(O)c3-c3c(cc(O)c(O)c3O)C(=O)O[C@@H]([C@H]1O)[C@@H]2O)c1cc(O)c(O)c(O)c1`: 31.6% (inactive).
Still for that read-out and setting: the same measure for `CCS(=O)(=O)c1ccc2oc(Nc3cc(Cl)ccc3OC)nc2c1`: -1% (inactive); for `COc1ccc(/C=N/Nc2nc3ccccc3s2)cc1O`: -3.2% (inactive).
As for `Cc1ccc(/C=C2\SC(N3CCCCC3)=NC2=O)cc1`, where the note is “at 20 µM”, the inhibition is -1.2% (inactive).
Consider `CCN(CC)c1ccc2cc(C(N)=O)/c(=N\NC(=O)c3ccncc3)oc2c1`, for which the inhibition runs as follows: (at 20 µM) 97.7% (active); under setting [1], 54.3%.
Consider `CC(C)CC(C(=O)Nc1oc(-c2ccco2)c(-c2ccco2)c1C#N)N1C(=O)c2ccccc2C1=O` (stereo unspecified), for which the inhibition (at 20 µM) was -0.7% (inactive).
`O=C(/C=C/c1ccc(OCCCF)cc1)NCc1ccc(Cl)c(Cl)c1`: the inhibition (at 20 µM) is 1.7% (inactive).
For `CCN(CC)C(=O)Cn1cc(S(=O)(=O)CC(=O)Nc2cc(OC)ccc2OC)c2ccccc21`, under “at 20 µM”, the inhibition was -1.7% (inactive).
Still for that read-out and setting: in the case of `Cc1ccc(-n2nc3c(c2NC(=O)c2ccc4c(c2)OCO4)CS(=O)C3)cc1` (stereo unspecified) it was -0.3% (inactive); in that of `CCS(=O)(=O)C1=NN2C(=N)/C(=C\c3ccc(OC(=O)c4ccco4)c(Br)c3)C(=O)N=C2S1`, 52.4% (active).
With `Cc1ccc(N=Cc2cccc(O)c2O)c(C)c1`, the inhibition (at 20 µM) is -1.8% (inactive).

One may read the inhibition as the change of the read-out against control, counted positive when it falls.
